From the supplement of paper PMC7156485

Experiments:
Conditions in all cases: concentration: 10 µM; 24 h
[1] = tested on: HCC1569; test: cell number relative to DMSO (% of DMSO); higher = more cells (less growth inhibition / toxicity)
Outline: (§1)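 In 384-well plates holding 800 HCC1569 or TDF cells per well in RPMI with 10% FBS, compounds were tested at 10 µM for 24 h at 37 °C in triplicate. Fixation used 3.7% formaldehyde. Staining used a rabbit anti-H1.0 antibody with an AlexaFluor 647 secondary, plus DAPI. Each value, H1.0 nuclear intensity or cell number, is a median of replicates shown as percent of the plate control, and HCC1569 values were smoothed for positional effects.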

[2] = tested on: TDF; test: as above
Outline: as §1

[3] = tested on: TDF; test: H1.0 immunofluorescence intensity relative to DMSO (% of DMSO); higher = stronger H1.0 induction, active = 120 or more
Outline: as §1

[4] = tested on: HCC1569; test: H1.0 immunofluorescence intensity relative to DMSO (% of DMSO); higher = stronger H1.0 induction, active = 140 or more
Outline: as §1
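For H1.0 immunofluorescence intensity relative to DMSO in this document: TDF is a line of transformed human dermal fibroblasts of mesenchymal origin.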
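For cell number relative to DMSO in this document: TDF denotes transformed human dermal fibroblasts of mesenchymal origin.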

Compound | cell number [1] | cell number [2] | H1.0 immunofluorescence intensity [3] | H1.0 immunofluorescence intensity [4]
CN1Cc2c(N)cccc2C(c2ccccc2)C1.O=C(O)C=CC(=O)O (stereo unspecified) [Nomifensine maleate] | 102 | 104 | 89 (inactive) | 101 (inactive)
N#CC(=Cc1ccc(O)cc1)C(N)=C(C#N)C#N [Tyrphostin AG 112] | 101 | 109 | 95.7 (inactive) | 81 (inactive)
COc1ccc(C2CC(=O)c3c(O)cc(OC4OC(COC5OC(C)C(O)C(O)C5O)C(O)C(O)C4O)cc3O2)cc1O (stereo unspecified) [Hesperidine] | 107 | 102 | 93.2 (inactive) | 84.8 (inactive)
c1ccc(-c2cnc(Nc3ccc(OCCN4CCCC4)cc3)s2)cc1 [Flt-3 Inhibitor III] | 80.3 | 74.2 | 97.1 (inactive) | 150 (active)
NCCCCN=C(N)N.O=S(=O)(O)O [Agmatine sulfate] | 106 | 98.2 | 88.7 (inactive) | 92.4 (inactive)
COc1ccc(S(=O)(=O)N2CCC[C@H]2C(=O)Nc2cc(C)cc(C)c2)cc1 | 101 | 113 | 95.5 (inactive) | 102 (inactive)
CCCCCCCCC=CCCCCCCCC(=O)OCC(CO)OC(C)=O (stereo unspecified) [1-Oleoyl-2-acetyl-glycerol] | 98.9 | 106 | 89.4 (inactive) | 106 (inactive)
Cc1c(C)c2c(c(C)c1O)CCC(C)(COc1ccc(CC3SC(=O)NC3=O)cc1)O2 (stereo unspecified) [Troglitazone] | 99.8 | 93.8 | 101 (inactive) | 103 (inactive)
CC(C)(C)NCC(O)COc1nsnc1N1CCOCC1.O=C(O)C=CC(=O)O [(S)-Timolol maleate] | 106 | 105 | 87.4 (inactive) | 97.9 (inactive)
